Test results taken from PubChem BioAssay AID651814 (National Center for Advancing Translational Sciences (NCATS), 2012).
Out of some 2,100 compounds screened, about 590 (28%) were called active. Inconclusive results (about 42%) are left out. Calls come from the whole dose curve; as a rule, active = well fitted inhibition curve with a large enough effect; inconclusive = small, poorly fitted or top-dose-only effect; inactive = flat fitted curve, though single readings scatter. Some of the results follow.

These compounds were tested against DNA dC->dU-editing enzyme APOBEC-3F (Homo sapiens) (UniProt Q8IUX4) (assay: qHTS for inhibitors of Vif-A3F interactions: Cherry picks). Settings: HeLa A3F-eYFP + Vif (tagged APOBEC3F with the HIV-1 protein that degrades it), eYFP fluorescence, 24 h.
Sequence of DNA dC->dU-editing enzyme APOBEC-3F (Homo sapiens) (Q8IUX4 whole entry, looked up): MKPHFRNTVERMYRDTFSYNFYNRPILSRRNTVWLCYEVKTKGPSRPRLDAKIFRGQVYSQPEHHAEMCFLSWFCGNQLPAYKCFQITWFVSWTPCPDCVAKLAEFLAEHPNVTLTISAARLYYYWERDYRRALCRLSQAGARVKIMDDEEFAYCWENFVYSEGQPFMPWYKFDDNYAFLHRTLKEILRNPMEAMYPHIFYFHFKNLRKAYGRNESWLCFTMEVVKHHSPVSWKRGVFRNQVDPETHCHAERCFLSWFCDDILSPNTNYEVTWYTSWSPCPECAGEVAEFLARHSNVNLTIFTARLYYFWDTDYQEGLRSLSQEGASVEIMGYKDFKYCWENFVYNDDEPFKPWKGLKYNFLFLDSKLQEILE
Outline: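 Read-out: yellow fluorescence (ex 488 nm, em 500-530 nm) by laser-scanning cytometer after 24 h compound exposure, several concentrations, at 37 deg C. Cells: HeLa line stably co-expressing Vif and C-terminally eYFP-tagged A3F; MG132 served as positive control.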
Note: nearly all actives have a fitted effect of over 70% in size.
Potency is the fitted concentration of half-maximal effect.
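Throughout, for max response: % of control where 0% means no effect; active compounds raise eYFP fluorescence by blocking Vif-driven A3F loss.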

Row | SMILES | max response | Potency
1 | CCN(CC)c1ccc(/C=C/c2ccncc2)cc1 |  | 4.11 µM (active)
2 | COc1ccc(-c2csc(-c3ccc(O)cc3)n2)cc1 | -24.3% (inactive) | 
3 | Cc1[nH]c2ccccc2c1/C=C/c1ccc2ccccc2n1 |  | 7.31 µM (active)
4 | C/C(=N/Nc1ccc([N+](=O)[O-])cc1)c1c[nH]c2ccccc12 |  | 9.2 µM (active)
5 | CCc1cccc2c(C(O)c3c[nH]c4ccccc34)c[nH]c12 (stereo unspecified) |  | 18.4 µM (active)
6 | CCc1cccc2cc3c(N)c(C(=O)Nc4ccc(S(=O)(=O)N5CCCC5)cc4)sc3nc12 |  | 2.8 µM (active)
7 | CCc1cc[n+](-c2nc3ccccc3nc2[N-]S(=O)(=O)c2ccc(Br)s2)cc1 |  | 23.1 µM (active)
8 | c1ccc(-c2cnn3c(-c4ccccc4)c(-c4ccccc4)nc3n2)cc1 |  | 1.84 µM (active)
9 | CN(C)c1ccc(/C=C(\C#N)c2nc3ccccc3c(=O)[nH]2)cc1 |  | 0.731 µM (active)
10 | CCN(CC)c1ccc2cc(-c3nnc(-c4cccc(Cl)c4)o3)c(=O)oc2c1 |  | 0.58 µM (active)
11 | COc1ccc(OC)c(Nc2nc(-c3ccncc3)nc3ccccc23)c1 | -10.6% (inactive) | 
12 | CN1CCc2c(sc(NC(=O)CSc3ccc(F)cc3)c2-c2nc3ccccc3s2)C1 |  | 7.31 µM (active)
13 | O=C(NC1C/C(=N/O)c2cc3c(cc21)OCO3)C(F)(F)F (stereo unspecified) | 0.0424% (inactive) | 
14 | Cc1nc(C)c(C(=O)OCC(=O)Nc2ccccc2SCC#N)s1 |  | 15.8 µM (active)
15 | C(=Cc1c[nH]c2ccccc12)c1ccc2ccccc2n1 |  | 23.1 µM (active)
16 | CNCC(O)Cn1c2c(c3ccccc31)CCCC2 (stereo unspecified) | 1.63% (inactive) | 
17 | COc1cccc(N2CCN(Cc3nc4scc(-c5ccccc5)c4c(=O)[nH]3)CC2)c1 |  | 17.7 µM (active)
18 | O=C(Nc1nc(-c2ccccn2)cs1)C1CCCC1 | -4.77% (inactive) | 
19 | CCCCN1C(=O)/C(=C2/Sc3ccccc3N2C)S/C1=N\c1ncn[nH]1 |  | 18.4 µM (active)
20 | Cc1cc(C(F)(F)F)c2c(N)c(C(=O)Nc3cc(C)on3)sc2n1 | -20.9% (inactive) | 
21 | Cc1ccc(NC(=O)/C=C/c2ccc([N+](=O)[O-])s2)cc1 |  | 5.17 µM (active)
22 | C=CCN1C(=O)c2ccc(C(=O)N(CC(C)C)c3c(N)n(CCCC)c(=O)[nH]c3=O)cc2C1=O | 4.71% (inactive) | 
23 | Clc1ccccc1Cn1c(/C=C/c2ccco2)nc2ccccc21 | -8.9% (inactive) | 

Row | SMILES | max response | Potency
24 | CCCCN(C)CC(O)Cn1cc(/C=C/C(=O)c2cccs2)c2ccccc21 (stereo unspecified) |  | 20.6 µM (active)
25 | CCN(CC)c1ccc(/C=N/NC(=S)NC)c(O)c1 | -6.91% (inactive) | 
26 | Cc1ccc(-c2nc(-c3cc4cccc(OCc5cccc(F)c5)c4oc3=O)no2)cc1 |  | 18.4 µM (active)
27 | Cc1ccc2[nH]c3c(c2c1)CCCC3NC(=O)CCl (stereo unspecified) | -15.6% (inactive) | 
28 | Cc1cc(C)c(/C=C2\C(=O)Nc3ccccc32)[nH]1 |  | 16.4 µM (active)
29 | CCOc1ccc(NC(=O)/C(C#N)=C/c2ccc(N3CCCC3)c(C)c2)cc1 |  | 1.03 µM (active)
30 | Cn1c(/C=C/c2ccc([N+](=O)[O-])o2)nc2ccccc2c1=O |  | 16.4 µM (active)
31 | C(=C\c1ccco1)/C1=NN(c2ccccc2)C(c2ccco2)C1 (stereo unspecified) | -27.8% (inactive) | 
32 | O=C(Nc1ccc(Cl)cn1)c1cccc(S(=O)(=O)N2CCCCCC2)c1 | -1% (inactive) | 
33 | Cc1cc(NC(=O)Nc2nnc(N(C)Cc3ccccc3)s2)ccc1Br | -0.38% (inactive) | 
34 | Cc1cc(/C=N/NC(=O)c2cc3ccccc3o2)c(C)n1C | -15.8% (inactive) | 
35 | O=C(Nc1nnc(-c2ccc3c(c2)CCCC3)o1)c1c(F)cccc1F | 0.764% (inactive) | 
36 | Cc1c(N/N=C(\C#N)C(=O)c2ccc(Cl)cc2)c(=O)n(-c2ccccc2)n1C | -12.8% (inactive) | 
37 | CN(C)c1ccc(/C=C/c2nccc3ccccc23)cc1 |  | 18.4 µM (active)
38 | O=C1c2cccc3c(N4CCCCC4)ccc(c23)C(=O)N1c1ccc(O)cc1 | -17.3% (inactive) | 
39 | COc1ccc(N2C(=O)NC3CC2(C)Oc2ccccc23)cc1OC (stereo unspecified) | -29.4% (inactive) | 
40 | CCOC(=O)c1ccc(NC(=O)CSc2nc(-c3ccc(OC)cc3)cc(C(F)(F)F)c2C#N)cc1 |  | 18.4 µM (active)
41 | Cc1ccc(N=C2NC(=O)/C(=C/c3cccn3C)S2)cc1 |  | 9.94 µM (active)
42 | Cc1ccc(F)c(S(=O)(=O)NC(=O)C2(C)CCN2C(=O)Cc2ccc(Cl)cc2Cl)c1 (stereo unspecified) | 0.983% (inactive) | 
43 | O=Cc1s/c(=N\S(=O)(=O)c2ccccc2)n(CCCCl)c1Cl | -29.9% (inactive) | 
44 | Cc1ccc(NC(=S)Nc2ccccn2)c(C)c1 | 1.92% (inactive) | 
45 | CCCCCCN1C[C@H](O)[C@@H](n2cc(COC(=O)c3ccccc3)nn2)C[C@@H]1c1ccc(C)cc1 | -0.173% (inactive) | 
46 | CCN(CC)c1ccc(/C=C/C(=O)c2ccc(Br)cc2)cc1 | -4.77% (inactive) | 

Row | SMILES | max response | Potency
47 | COc1cc(/C=C(/C#N)c2nc3ccccc3[nH]2)ccc1OCC(=O)Nc1ccccc1C(C)C |  | 16.4 µM (active)
48 | COc1ccc(N=Cc2oc3ccc4ccccc4c3c2O)cc1 |  | 5.17 µM (active)
49 | COc1ccc(-c2cnc3c(NC=O)cc(-c4ccccc4)cn23)cc1OC |  | 4.98 µM (active)
50 | COc1ccc2oc(-c3ccccc3[N+](=O)[O-])cc(=O)c2c1 | -28% (inactive) | 
51 | COc1cc(C(=O)NCCOc2cc(C)cc(C)c2)c(Br)c(OC)c1OC | -22.9% (inactive) | 
52 | CC(C)CN(CC(C)C)S(=O)(=O)c1ccc(C(=O)Nc2sc3c(c2C(N)=O)CCN(C(C)C)C3)cc1 |  | 20.6 µM (active)
53 | S=C(NC1CCCCC1)N(CCc1ccccc1)CCc1ccccc1 | -2.16% (inactive) | 
54 | O=C(Nc1ccccc1OC(=O)c1ccccc1)c1ccccc1 |  | 17.7 µM (active)
55 | O=C1NC(c2ccccc2Br)=N/C1=C\c1ccco1 | -25.1% (inactive) | 
56 | COC(=O)c1cc(NC(=O)c2ccccc2)c(=O)oc1/C=C/Nc1ccc(Oc2ccccc2)cc1 | -22% (inactive) | 
57 | C/C(=N\NC(=S)NCc1ccccc1)c1cccs1 | -3.71% (inactive) | 
58 | CC(C)(C)C(=O)Nc1sc2c(c1C#N)CCN(Cc1ccccc1)C2 | -17.1% (inactive) | 
59 | Cc1ccc(-c2nc(SCCOc3ccccc3C)n3[nH]c(=O)cc3n2)cc1 | 1.28% (inactive) | 
60 | N#C/C(=C\c1ccc(C(=O)O)cc1)c1nc2sc3c(c2c(=O)[nH]1)CCCC3 | 1.2% (inactive) | 
61 | CC(=O)Nc1ccc(NC(=O)C/C(C)=N/NC(N)=S)cc1 | 0.646% (inactive) | 
62 | CN(C)c1ccc2ccc3cccc4ccc1c2c34 |  | 9.2 µM (active)
63 | NC1=NC(=O)/C(=C/c2cc(Br)c(O)c(Br)c2)S1 | -7.06% (inactive) | 
64 | CN(C)c1ccc(/C=C/c2nc3ccccc3c(=O)[nH]2)cc1 | -19.3% (inactive) | 
65 | CN(C)c1ccc(/C=C/C(=O)c2c(O)c3ccccc3oc2=O)cc1 |  | 1.46 µM (active)
66 | COc1cc(/C=N/Nc2ccc(Cl)nn2)cc(OC)c1O | 2.03% (inactive) | 
67 | CC(=O)c1cccc(NC(=S)N2c3ccccc3CC2C)c1 (stereo unspecified) | 9.61% (inactive) | 
68 | CCn1c(O)c(/C=N/NC(=O)c2ccncc2)c(=O)n(CC)c1=S | -6.26% (inactive) | 
69 | CN1C(=O)N(C)c2ccc(C=O)c3cccc1c23 | -1.54% (inactive) | 

Row | SMILES | max response | Potency
70 | ClCc1nc2ccccc2n1Cc1ccccc1 |  | 18.4 µM (active)
71 | CCN1/C(=C/c2ccc3ccccc3[n+]2CC)C=Cc2ccccc21 | -17% (inactive) | 
72 | CC1Cc2cc(S(=O)(=O)CCC(=O)NCc3ccc(Cl)cc3)ccc2N1C(=O)C1CC1 (stereo unspecified) | -29.5% (inactive) | 
73 | CCOC(=O)COn1c(=O)c(-c2ccc(Br)cc2)[n+]([O-])c2ccccc21 | 3.1% (inactive) | 
74 | Cc1ccc(NC(=O)c2ccc(NCC3CCCO3)c([N+](=O)[O-])c2)cc1Cl (stereo unspecified) |  | 20.6 µM (active)
75 | COC(=O)C1C2CC3c4[nH]c5cc(OC)ccc5c4CCN3CC2CC(OC2CCCCO2)C1OC (stereo unspecified) | -12.1% (inactive) | 
76 | C=CCN1C(=O)/C(=C\C=C2\N(C)c3ccccc3C2(C)C)SC1=S |  | 0.461 µM (active)
77 | Cc1ccc2nc(/C(C#N)=C/c3ccc(-c4ccc(F)cc4F)o3)[nH]c2c1 |  | 4.11 µM (active)
78 | Cc1nc(-c2ccc(Cl)cc2)sc1C(=O)NN | -25% (inactive) | 
79 | O=[N+]([O-])c1cc(-c2nc(-c3ccccc3)no2)ccc1NCc1ccco1 |  | 8.2 µM (active)
80 | O=C(Nc1nc(NC(=O)c2ccco2)n(-c2ccccc2)n1)c1ccccc1 | -10.5% (inactive) | 
81 | N#C/C(=C\c1cccc(O)c1)c1nc2ccccc2o1 |  | 3.53 µM (active)
82 | CC1=C/C(=C\C=C(C#N)C#N)N(C)c2ccccc21 |  | 2.31 µM (active)
83 | Cc1ccc(S(=O)c2ccc([N+](=O)[O-])c3nonc23)cc1 (stereo unspecified) |  | 18.4 µM (active)
84 | O=C1CC(c2ccccc2)Cc2[nH]c(=O)c(-c3nc(-c4cccc(Cl)c4)cs3)cc21 (stereo unspecified) |  | 4.11 µM (active)
85 | COc1cccc(C(=O)c2sc3nc(-c4ccccc4)cc(C(F)(F)F)c3c2N)c1 |  | 1.46 µM (active)
86 | O=C(Nc1ccccc1-c1nc2ccccc2[nH]1)c1ccc(N2C(=O)CCC2=O)cc1 |  | 18.4 µM (active)
87 | COCCN1C(=O)/C(=C/c2ccc(N3CCCC3)cc2C)SC1=S |  | 2.59 µM (active)
88 | CCN(CC)c1nc2ccccc2nc1C(C#N)C(=O)NCCc1ccccc1 (stereo unspecified) |  | 3.66 µM (active)
89 | CCC(=C/c1sc2ccc3ccccc3c2[n+]1C)/C=C1\Sc2ccc3ccccc3c2N1C | -0.328% (inactive) | 
90 | O=C(OCC12CC3CC(CC(C3)C1)C2)c1ccc(NCc2cc(O)ccc2O)cc1 | -19.8% (inactive) | 
91 | O=C(O)Cc1sc(NC2CCCCC2)nc1-c1ccc(Cl)cc1 | -1.51% (inactive) | 
